KCNQ2 inh – KCNQ2 (rat) channel inhibition. B-score at 10 µM. 310,000 compounds, 1.1% hits. CHO-K1 KCNQ2, FluxOR thallium flux, 20 min; active compounds read low. AID 2156. O88943;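 active = fluorescence ratio B-score at most minus 3 library SDs, with starting brightness B-score within 2 library SDs, cut at about -5.5 in these data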
KCNQ2 pot – KCNQ2 (rat) channel potentiation; CHO-K1 KCNQ2, FluxOR thallium flux fluorescence; active compounds read high; 310,000 compounds, 0.54% hits; B-score at 10 µM;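 active = fluorescence ratio B-score at least 3 SD of library B-scores, with initial fluorescence B-score within 3 of them, cut at about 5.3 in these data; same plate scores as AID 2156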;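 note: B-score of peak minus minimum over baseline fluorescence ratio after K+ and Tl+ stimulus; positive B-score means potentiation of KCNQ2 with more thallium influx and brighter signal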
Kir21 conf inh – confirmation of mouse Kir2.1 potassium channel inhibitors | shares compounds with KCNQ2 pot | Kir2.1-expressing cells, FluxOR thallium flux fluorescence; active compounds read low | Tl flux remaining, % of negative control (active compounds read low), % at 10 µM | 2,300 compounds, 41% hits | AID 2032;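 active = Primary-screen hit whose thallium flux fell at least 3 control SD below untreated wells in both duplicates, with normal baseline fluorescence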;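 note: 0% = blank wells without stimulus and 100% = stimulated no-compound controls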
HEK293 Tl flux – counter-screen for Kir2.1 inhibitors: effect in parental HEK293 cells; shares compounds with KCNQ2 pot; FluxOR thallium flux fluorescence; 0% = unstimulated blank wells; FluxOR signal as % of negative control (100 = no effect), % at 10 µM; 2,300 compounds, 19% hits; AID 2105;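 active = dye signal at least 3 control SD above or below untreated wells in both duplicates, raw fluorescence within 3, either direction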;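 note: percent is based on the flux ratio of peak minus minimum fluorescence over baseline F0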
CHO-K1 Tl ctr – counter-screen for KCNQ2 potentiators: effect in parental CHO-K1 cells; shares compounds with KCNQ2 pot; FluxOR thallium flux fluorescence; zero = vehicle mean+3SD, 100% = vehicle-minus-blank window; activity increase over 3SD of controls, % at 10 µM; 1,200 compounds, 43% hits;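 active = signal rise of at least 3 SD above the untreated control mean, in both duplicate wells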;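 note: counter screen of KCNQ2 potentiator hits so any rise reflects channel-independent effects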
KCNQ1 pot spec – tests whether KCNQ2 potentiators also act on human KCNQ1; shares compounds with KCNQ2 pot; CHO KCNQ1 stable, FluxOR thallium flux fluorescence; beyond 3SD, as % of vehicle-control signal; activation over 3SD threshold, % at 10 µM; 1,200 compounds, 28% hits;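 active = fluorescence ratio rise of at least 3 SD of vehicle wells above their mean, in both replicate wells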;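 note: 0% = vehicle mean plus 3 SD and 100% = vehicle minus unstimulated blank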
KCNQ2 pot confirm – confirmation of rat KCNQ2 potassium channel potentiators | shares compounds with KCNQ2 pot | CHO-KCNQ2 cells, FluxOR thallium flux fluorescence | potentiation, less the hit threshold, % at 10 µM | 1,200 compounds, 68% hits;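 active = fluorescence ratio rising 3 SD or more over the vehicle control mean in both replicates, plus primary screen hit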;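 note: peak minus minimum thallium fluorescence divided by baseline after K/Tl stimulus; 0% = vehicle mean plus 3 SD and 100% = vehicle minus unstimulated blank difference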
Kir21 spec – mouse Kir2.1 off-target activity of KCNQ2 potentiators. activity over 3SD threshold, % at 10 µM. shares compounds with KCNQ2 pot. 1,200 compounds, 2% hits. HEK293 Kir2.1, FluxOR thallium flux fluorescence;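 active = fluorescence ratio rise of at least 3 SD above the vehicle-control mean, seen in both replicates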;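 note: 0% = vehicle mean plus 3 SD and 100% = vehicle minus no-stimulus blank window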
KCNQ2 W236L pot – potentiates the retigabine-insensitive rat KCNQ2 W236L mutant channel | shares compounds with KCNQ2 pot | CHO KCNQ2-W236L, automated patch clamp current | current increase over 3SD of negative controls (%), active compounds read high, % at 25 µM | 940 compounds, 10% hits | AID 2558;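 active = current increase at least 3 SD of the untreated controls above them in both duplicate recordings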
Target sequence (O88943 whole entry W236L, looked up): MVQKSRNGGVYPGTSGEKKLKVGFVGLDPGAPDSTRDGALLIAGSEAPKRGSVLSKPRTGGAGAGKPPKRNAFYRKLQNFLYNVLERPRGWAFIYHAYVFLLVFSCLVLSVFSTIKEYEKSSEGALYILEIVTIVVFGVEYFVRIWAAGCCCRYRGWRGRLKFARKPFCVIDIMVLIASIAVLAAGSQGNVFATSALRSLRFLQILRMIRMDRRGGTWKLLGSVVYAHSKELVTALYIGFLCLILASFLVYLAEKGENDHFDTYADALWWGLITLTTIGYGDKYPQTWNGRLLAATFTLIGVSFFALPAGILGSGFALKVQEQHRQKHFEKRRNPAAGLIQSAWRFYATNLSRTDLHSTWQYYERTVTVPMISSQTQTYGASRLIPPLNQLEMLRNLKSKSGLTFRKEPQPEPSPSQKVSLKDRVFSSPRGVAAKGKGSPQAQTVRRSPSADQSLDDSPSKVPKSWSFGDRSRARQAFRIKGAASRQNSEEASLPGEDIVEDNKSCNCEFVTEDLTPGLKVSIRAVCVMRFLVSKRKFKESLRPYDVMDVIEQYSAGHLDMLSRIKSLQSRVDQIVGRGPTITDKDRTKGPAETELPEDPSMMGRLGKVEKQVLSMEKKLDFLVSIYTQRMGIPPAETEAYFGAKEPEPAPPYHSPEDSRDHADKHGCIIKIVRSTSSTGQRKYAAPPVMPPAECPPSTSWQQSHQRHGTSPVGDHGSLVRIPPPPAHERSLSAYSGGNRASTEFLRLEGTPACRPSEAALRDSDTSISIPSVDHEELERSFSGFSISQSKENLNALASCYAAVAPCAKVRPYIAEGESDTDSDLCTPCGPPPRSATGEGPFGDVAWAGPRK
The depositor's hits bear a star; i = inactive; . = not tested or not shown. Shown are actives, neighbours in structure and some others; about 1.6% of the full set was active somewhere.

SMILES	KCNQ2 inh	KCNQ2 pot	Kir21 conf inh	HEK293 Tl flux	others
Nc1nc(Cl)cc(Nc2ccccc2Cl)n1	i	3.4	.	.
CC(NC(=O)c1ccncc1)C(C)(C)C (stereo not given)	i	16*	i	i	CHO-K1 Tl ctr=-15;KCNQ1 pot spec=-18;KCNQ2 pot confirm=-18;Kir21 spec=-39
Cc1ccc2nc(Cl)c(/C=N/Nc3nc(C)cc(C)n3)c(=O)n2c1	i	.	.	.
O=S(=O)(Nc1ccc(Cc2ccncc2)cc1)c1cccs1	i	0.96	.	.
Cc1cc(C)c(NC(N)=S)c(C)c1	i	.	.	.
COc1cc2nc(Nc3ccc(F)cc3)nc(N)c2cc1OC	i	0.07	42%*	i
COc1cc([N+](=O)[O-])ccc1NC(=O)COC(=O)CCS(=O)(=O)c1ccc(C)cc1	i	.	.	.
Cc1ccc(C(=O)O/N=C(\N)c2ccc(Br)cc2)cc1C	i	0.55	.	.
CCc1ccc(C(=O)NNC(=O)C2CSC3(C)CCC(=O)N23)cc1 (stereo not given)	i	.	.	.
OC1(c2ccc(Br)cc2)CCN(Cc2cccc(Br)c2)CC1	i	.	20%*	i
COc1ccc(CNC/C=C/c2ccccc2)cc1	i	0.18	18%*	i
Cc1ccc(CN=C(Nc2ccccc2)NC2CCCCC2)cc1	i	.	60%*	i
CCCc1cc(=O)oc2cc(C)cc(OC(C)C(=O)N[C@@H](Cc3c[nH]c4ccccc34)C(=O)O)c12 (stereo not given in full)	i	9.7*	i	i	CHO-K1 Tl ctr=2.7*;KCNQ1 pot spec=-21;KCNQ2 pot confirm=-25;Kir21 spec=-32
COc1ccc(/C(C)=N/NC(=O)CNC(=O)c2ccncc2)c(OC)c1	i	.	.	.
COc1cc(OC)c2c(=O)cc(-c3ccccc3)oc2c1	i	.	.	.
Cc1cc(NC(=O)CSCC(=O)OC(C)C(=O)c2cc(C)c(C)cc2C)no1 (stereo not given)	i	.	68%*	i
Cc1nc(SCC(=O)O)c(C#N)c(C)c1CC(=O)c1ccccc1	i	.	.	.
CCC(C(=O)NCc1cccs1)n1nc(C)n2c(cc3occc32)c1=O (stereo not given)	i	.	.	.
CCCn1c2ccccc2c2cnn(CC(=O)N3CCN(C4CCCCC4)CC3)c(=O)c21	i	9*	i	i	CHO-K1 Tl ctr=-7;KCNQ1 pot spec=35*;KCNQ2 pot confirm=20*;Kir21 spec=-46;KCNQ2 W236L pot=i
CC(=O)Nc1ccc(S(=O)(=O)NNc2cccc(C)c2)cc1	i	.	.	.
CN(C)C(=O)NC1c2ccccc2-c2ccccc21	i	.	.	.
Cc1cccc(-c2cc(C(=O)NCc3ccccn3)c3ccccc3n2)c1	i	.	.	.
Cc1cccc(C)c1NC(=O)C1CC2CCC1C2 (stereo not given)	i	6.2*	i	i	CHO-K1 Tl ctr=2.9*;KCNQ1 pot spec=34*;KCNQ2 pot confirm=-3;Kir21 spec=-32;KCNQ2 W236L pot=i
CCOC(=O)Cn1nc(-c2ccccc2)nc1-c1ccccc1	i	.	.	.
CCC(CC)COC(=O)C(C#N)c1nc2ccccc2nc1N1CCN(CC)CC1 (stereo not given)	i	.	.	.
SMILES	KCNQ2 inh	KCNQ2 pot	Kir21 conf inh	HEK293 Tl flux	others
CC(=O)C1=C(S(=O)(=O)c2ccc(C)cc2)CS(=O)(=O)C1	i	17*	i	72%*	CHO-K1 Tl ctr=-8;KCNQ1 pot spec=-4;KCNQ2 pot confirm=77*;Kir21 spec=-41;KCNQ2 W236L pot=76%*
COc1ccc(NC(=O)CCc2nnc3ccc(NCc4ccco4)nn23)cc1OC	i	1.3	.	.
O=C(O)C(Cc1ccccc1)N1C(=O)c2ccccc2C1=O (stereo not given)	i	1.3	.	.
COC(=O)CNC(=O)CSc1nc(N)cc(=O)[nH]1	i	.	.	.
CCN(CC)C(=O)/C=C/c1ccc(OC)c(S(=O)(=O)N2CCCCC2)c1	i	.	.	.
c1ccc2c(c1)OC(CCCN1CCCCC1)c1ccccc1S2 (stereo not given)	i	.	49%*	i
O=C(NCc1cccnc1)Nc1cccc([N+](=O)[O-])c1	i	0.05	.	.
c1cncc(CNCc2ccco2)c1	i	.	.	.
CC(=O)N1c2ccc(S(=O)(=O)NCC3CCC(C(=O)Nc4cccc(C)n4)CC3)cc2CC1C (stereo not given)	i	0.49	.	.
COc1ccccc1OCCNS(=O)(=O)c1ccc2oc3ccccc3c2c1	i	.	.	.
Cc1cccc(OCC(=O)NC(=S)Nc2ccccc2N2CCOCC2)c1C	i	.	.	.
Nc1nc(Nc2ccc(Cl)cc2)nc2ccccc12	i	.	i	174%*
CC(C)(C)NC(=O)C12CC3CC(CC(Cl)(C3)C1)C2	i	2.4	.	.
O=C(NC1CC1)C1CCN(C2CCN(C(=O)/C=C/c3ccc(F)cc3)CC2)CC1	i	1.1	.	.
Cc1ccc2nc(NC(=S)NC(=O)c3ccco3)sc2c1	i	12*	i	228%*
N#Cc1c(NCCN)nc(-c2ccccc2)c2c1CCCC2	i	.	46%*	i
CCOC(=O)C1(CC2CCCCO2)CCN(C(=O)NCc2ccccc2)CC1 (stereo not given)	i	.	.	.
CC(CC(=O)NNC(=O)c1ccncc1)c1ccccc1 (stereo not given)	i	0.91	.	.
CCCCn1nnnc1SCC(=O)NC1CCCCC1	i	2.6	.	.
Clc1ccc(-c2csc(N3CCC(c4ccccc4)C3)n2)cc1 (stereo not given)	i	.	.	.
COc1ccc(CNC(=O)C(=O)NCC2OCCN2S(=O)(=O)c2ccccc2)cc1 (stereo not given)	i	0.94	.	.
CCS(=O)(=O)c1ccc2oc(SCC(=O)NC(C)C3CC4CCC3C4)nc2c1 (stereo not given)	i	10*	i	i	CHO-K1 Tl ctr=-17;KCNQ1 pot spec=-14;KCNQ2 pot confirm=21*;Kir21 spec=-37;KCNQ2 W236L pot=i
COc1ccc(C2CCCN2CC(O)COc2ccccc2C(C)C)cc1 (stereo not given)	-6.6*	-6.6	30%*	i
COc1ccccc1N1CCN(C(=O)c2cc(=O)c3ccc(C)cc3o2)CC1	i	0.17	.	.
OCCCNCc1ccc(N(c2ccccc2)c2ccccc2)cc1	i	.	23%*	i
O=C(O)/C=C/C(=O)c1ccc2c(c1)CCc1ccccc1-2	i	8.6*	.	.	CHO-K1 Tl ctr=30*;KCNQ1 pot spec=-7;KCNQ2 pot confirm=35*;Kir21 spec=-73;KCNQ2 W236L pot=i
O=C(CN1C(=O)c2ccccc2S1(=O)=O)Nc1ccc(S(=O)(=O)Nc2ncccn2)cc1	i	.	.	.
C=CCN(CC=C)C(=S)NC(=O)Cc1cccc2ccccc12	i	3.9	.	.

Bioassay records as filed in PubChem.
